The source of these data is paper PMC8384837, “Expanding the binding specificity for RNA recognition by a PUF domain”.

Assay in all cases: yeast three-hybrid, YBZ-1, SC-Leu-His + 0.5 mM 3-AT, 4 days
Common to all, as to settings: tags: N-Gal4 AD-HA kept; label: inside an RPR1-promoter hybrid RNA with tandem MS2 sites; ssRNA

The target in assay [1] is PUM1 PUF domain R4-SPN (Homo sapiens, UniProt Q14671 828-1176, N971S;H972P;Q975N). The gist of the method: (§1)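 Each repeat of the Pumilio-1 PUF domain was randomized at its three base-contacting residues, and these libraries were co-expressed from a centromeric plasmid with matching RNA elements in strain YBZ-1. After four days on SC-Leu (input) or SC-Leu-His + 0.5 mM 3-AT (selection), the repeat regions were PCR-amplified and Illumina-sequenced. The interaction score compares variant frequency between input and selection as a log change, computed in log2 with a pseudocount of 1 for absent variants.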

Assay [2] addresses PUM1 PUF domain R4-NNC (Homo sapiens, UniProt Q14671 828-1176, H972N;Q975C). The gist of the method:
as §1

Assay [3] addresses PUM1 PUF domain R4-WGG (Homo sapiens, UniProt Q14671 828-1176, N971W;H972G;Q975G). The method, boiled down:
as §1

For assay [4], the target named is PUM1 PUF domain R1-SRD (Homo sapiens, UniProt Q14671 828-1176, Q867D). The method, boiled down:
as §1

Assay [5] concerns the target PUM1 PUF domain R1-GCK (Homo sapiens, UniProt Q14671 828-1176, S863G;R864C;Q867K). The gist of the method:
as §1

The target in assay [6] is T1, PUM1 PUF domain R6-VWI (Homo sapiens, UniProt Q14671 828-1176, N1043V;Y1044W;Q1047I).
T1 sequence: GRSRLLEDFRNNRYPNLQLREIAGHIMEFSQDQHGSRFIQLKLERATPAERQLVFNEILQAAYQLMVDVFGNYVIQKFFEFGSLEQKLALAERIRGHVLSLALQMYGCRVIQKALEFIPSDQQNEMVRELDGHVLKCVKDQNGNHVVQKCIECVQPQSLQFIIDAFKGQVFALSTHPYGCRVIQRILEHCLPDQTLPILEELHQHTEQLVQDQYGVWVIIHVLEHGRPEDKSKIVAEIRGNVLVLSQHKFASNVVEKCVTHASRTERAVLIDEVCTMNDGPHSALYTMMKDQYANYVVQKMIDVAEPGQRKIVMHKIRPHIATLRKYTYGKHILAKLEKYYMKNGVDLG
The method, boiled down: as §1

Assay [7] deals with PUM1 PUF domain R5-RLQ (Homo sapiens, UniProt Q14671 828-1176, C1007R;R1008L). The gist of the method:
as §1

Assay [8] concerns the target PUM1 PUF domain R5-RRF (Homo sapiens, UniProt Q14671 828-1176, C1007R;Q1011F). The method, boiled down: as §1
Assay [9] addresses PUM1 PUF domain R5-KYA (Homo sapiens, UniProt Q14671 828-1176, C1007K;R1008Y;Q1011A). The gist of the method: as §1
Assay [10] concerns the target PUM1 PUF domain R5-DRD (Homo sapiens, UniProt Q14671 828-1176, C1007D;Q1011D). The method, boiled down: as §1
Assay [11] has as its target PUM1 PUF domain R5-SLC (Homo sapiens, UniProt Q14671 828-1176, C1007S;R1008L;Q1011C). The gist of the method:
as §1

In assay [12] the target is PUM1 PUF domain R5-RFW (Homo sapiens, UniProt Q14671 828-1176, C1007R;R1008F;Q1011W). The method, boiled down: as §1

Chain of PUM1 PUF domain R4-WGG (Q14671 828-1176 N971W/H972G/Q975G): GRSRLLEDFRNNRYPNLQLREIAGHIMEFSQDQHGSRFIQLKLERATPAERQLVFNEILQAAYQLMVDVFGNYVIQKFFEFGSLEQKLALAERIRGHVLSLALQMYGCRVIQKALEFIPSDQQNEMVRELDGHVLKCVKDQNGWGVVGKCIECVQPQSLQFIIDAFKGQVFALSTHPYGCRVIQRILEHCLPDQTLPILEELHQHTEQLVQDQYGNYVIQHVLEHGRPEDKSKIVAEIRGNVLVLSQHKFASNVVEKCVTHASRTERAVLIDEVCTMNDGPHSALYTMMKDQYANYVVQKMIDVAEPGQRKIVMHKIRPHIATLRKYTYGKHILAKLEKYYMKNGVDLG

As to “GGCUAGAACUAGUGGAUCCCCCGGCGCCCGGCGGCUCGAGCCCGGGUAAGUGUAUAUAGUCUGCAUGCCGCCGGGCGCCAUGCCUGCAGGUCGACUCUAGAAAACAUG”, the binding signal in assay [1] was 4.43 log2 enrichment (interaction score); in assay [2], 3.85 log2 enrichment (interaction score); in assay [3], 3.71 log2 enrichment (interaction score).
As for “GGCUAGAACUAGUGGAUCCCCCGGCGCCCGGCGGCUCGAGCCCGGGUAAGUGUAAAUGGUCUGCAUGCCGCCGGGCGCCAUGCCUGCAGGUCGACUCUAGAAAACAUG”, the binding signal in assay [4] was 3.35 log2 enrichment (interaction score).
With “GGCUAGAACUAGUGGAUCCCCCGGCGCCCGGCGGCUCGAGCCCGGGUAAGUGUACAUAGUCUGCAUGCCGCCGGGCGCCAUGCCUGCAGGUCGACUCUAGAAAACAUG”, the figures for the binding signal in [1] and in assay [3] were 1.41 log2 enrichment (interaction score) and 3.3 log2 enrichment (interaction score), respectively.
“GGCUAGAACUAGUGGAUCCCCCGGCGCCCGGCGGCUCGAGCCCGGGUAAGUGUAAAUCGUCUGCAUGCCGCCGGGCGCCAUGCCUGCAGGUCGACUCUAGAAAACAUG”: the binding signal in assay [5] is 2.79 log2 enrichment (interaction score).
As to “GGCUAGAACUAGUGGAUCCCCCGGCGCCCGGCGGCUCGAGCCCGGGUAAGUGAAAAUAGUCUGCAUGCCGCCGGGCGCCAUGCCUGCAGGUCGACUCUAGAAAACAUG”, the binding signal in assay [6] is 5.74 log2 enrichment (interaction score).
In the case of “GGCUAGAACUAGUGGAUCCCCCGGCGCCCGGCGGCUCGAGCCCGGGUAAGUGUUAAUAGUCUGCAUGCCGCCGGGCGCCAUGCCUGCAGGUCGACUCUAGAAAACAUG”, the binding signal in assay [7] was 1.58 log2 enrichment (interaction score); in assay [8] it was 3.3 log2 enrichment (interaction score); in assay [9] it was 4.12 log2 enrichment (interaction score).
Turning to “GGCUAGAACUAGUGGAUCCCCCGGCGCCCGGCGGCUCGAGCCCGGGUAAGUGUGAAUAGUCUGCAUGCCGCCGGGCGCCAUGCCUGCAGGUCGACUCUAGAAAACAUG”, the binding signal was 4.33 log2 enrichment (interaction score) in assay [10], 2.98 log2 enrichment (interaction score) in assay [11], 2.92 log2 enrichment (interaction score) in [12] and 0.9 log2 enrichment (interaction score) in [9].
